Screening results (PubChem BioAssay)
HP1b binding inh: HP1-beta chromodomain-methylated histone interaction inhibition | 390,000 compounds, 0.56% hits | P83916 | AID 540317 | Potency, µM (doses to about 114 µM), for inactives: at the highest dose activity change, negative = inhibition, most hits filed as inhibitors | AlphaScreen HP1-beta / biotin-H3K9me3 peptide binding; further: nearly all actives have a fitted effect of over 70% in size
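Compound inhibition of the preformed complex between 50 nM HP1-beta and 50 nM biotinylated H3K9me3 peptide was read by AlphaScreen. Buffer was PBS pH 7.4 with 0.01% Tween-20. Incubations ran 30 min at room temperature, with 10 ug/mL donor/acceptor beads.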
G9a inh: inhibitors of human histone lysine methyltransferase G9a. G9a H3K9 monomethylation, AlphaScreen, 2 h. Q96KQ7. 350,000 compounds, 8.8% hits. Potency, µM (doses to about 102 µM), for the others: at the top dose activity, negative = inhibition, most hits filed as inhibitors; further: on the % scale 0 is the no-effect control and ±100 the full control effect; nearly all actives have a fitted effect of over 75% in size
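AlphaScreen read-out: biotin-H3K9 peptide (500 nM) methylation by 20 nM enzyme with 20 uM SAM, 2 h at room temperature after 15 min compound preincubation; anti-monomethyl H3K9 antibody plus donor/acceptor beads, 10 min dark.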
GLS inhibitor: glutaminase GLS (human) inhibition; GLS enzymatic activity, qHTS titration; AID 624170; 410,000 compounds, 0.21% hits; Potency, µM (top dose mostly 45.5 µM), inactives show at the highest dose activity change, negative = inhibition, hits mostly inhibitors; further: on the % scale 0 is the no-effect control and ±100 the full control effect
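hKGA in 45 mM KH2PO4 (pH 8.2), 0.02% Tween-20 with compound, then 1mM L-Glutamine (stock as added) plus glutamate oxidase/HRP/Amplex red coupling mix. Fluorescence read initially and after 30 min at RT; signal change reflects glutamate formation.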
L3MBTL1 block: inhibitors of human L3MBTL1. Q9Y468. AlphaScreen L3MBTL1–H3K9me1 peptide binding. Potency, µM (series often up to 57.1 µM), inactives show at the highest dose activity, negative = inhibition, usual class: inhibitors. 230,000 compounds, 0.66% hits. AID 485360; further: on the % scale 0 is the no-effect control and ±100 the full control effect; nearly all actives have a fitted effect of over 60% in size
Target sequence (Q9Y468 whole entry, looked up): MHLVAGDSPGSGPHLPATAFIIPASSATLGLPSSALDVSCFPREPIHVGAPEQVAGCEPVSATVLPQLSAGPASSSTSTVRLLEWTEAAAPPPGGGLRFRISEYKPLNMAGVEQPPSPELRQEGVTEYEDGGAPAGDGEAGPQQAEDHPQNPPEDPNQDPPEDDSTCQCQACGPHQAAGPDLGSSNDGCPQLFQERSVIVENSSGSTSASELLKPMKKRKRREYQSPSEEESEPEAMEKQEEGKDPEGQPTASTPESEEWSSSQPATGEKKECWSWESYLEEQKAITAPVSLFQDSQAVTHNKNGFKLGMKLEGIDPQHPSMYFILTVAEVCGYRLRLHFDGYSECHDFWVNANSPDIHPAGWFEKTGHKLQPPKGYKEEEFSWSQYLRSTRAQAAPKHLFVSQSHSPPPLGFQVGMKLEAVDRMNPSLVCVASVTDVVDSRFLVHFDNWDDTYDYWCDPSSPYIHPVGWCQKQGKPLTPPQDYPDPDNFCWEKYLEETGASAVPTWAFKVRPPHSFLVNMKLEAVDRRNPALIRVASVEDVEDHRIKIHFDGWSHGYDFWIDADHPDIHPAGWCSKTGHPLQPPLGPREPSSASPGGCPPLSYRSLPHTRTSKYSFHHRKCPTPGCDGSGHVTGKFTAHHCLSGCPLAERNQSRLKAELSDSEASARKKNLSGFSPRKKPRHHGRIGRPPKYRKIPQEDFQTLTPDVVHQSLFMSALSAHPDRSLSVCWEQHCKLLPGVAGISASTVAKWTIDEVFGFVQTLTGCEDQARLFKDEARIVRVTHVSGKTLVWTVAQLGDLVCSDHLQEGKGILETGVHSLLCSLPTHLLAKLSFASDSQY
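L3MBTL1 (50 nM) pre-complexed 30 min with biotinylated H3(1-15)K9me1 peptide (75 nM), then compounds added for 30 min at room temperature; AlphaScreen streptavidin donor/nickel chelate acceptor beads (10 ug/mL final) read after 30 min dark incubation.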
JMJD2A Tudor inh: JMJD2A Tudor domain (human) inhibition | O75164 | AlphaScreen JMJD2A-Tudor / H3K4me3 peptide binding | Potency, µM (series often up to 114 µM), without a hit: top-dose activity change, negative = inhibition, hits mostly inhibitors | 390,000 compounds, 4.4% hits; further: on the % scale 0 is the no-effect control and ±100 the full control effect; nearly all actives have a fitted effect of over 50% in size
BAZ2B block: blocks human BAZ2B | AID 504333 | 360,000 compounds, 4.4% hits | Potency, µM (titrated, usually from 114 µM), for inactives: at the top dose activity change, negative = inhibition, most hits filed as inhibitors | AlphaScreen BAZ2B-H3K14Ac peptide displacement | Q9UIF8; further: on the % scale 0 is the no-effect control and ±100 the full control effect; nearly all actives have a fitted effect of over 60% in size
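Multi-concentration screen (max 110 uM) measuring displacement of acetylated histone H3 peptide from BAZ2B by AlphaScreen, using 50 nM protein, 50 nM peptide and 10 ug/mL streptavidin donor plus Ni-chelate acceptor beads.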
* hit, by the source's call; ? = inconclusive; · = not tested or not shown; [ ] = dose if it differs, or a comment. Rows were chosen to be rich in hits. Some 10% of all compounds tested hit in one or more screens of this group. The call rests on the fitted dose curve; in most records, active means well fitted curve in the direction sought with a large enough effect; inconclusive means small, poorly fitted or top-dose-only effect, or another doubt; inactive means no such curve, though single readings can be large; an effect the other way counts as inactive or inconclusive. Potency means the concentration at half of the fitted maximal effect.

SMILES	HP1b binding inh	G9a inh	GLS inhibitor	L3MBTL1 block	JMJD2A Tudor inh	BAZ2B block
Cc1c(/C=N/NC(=O)CNc2ccccc2)c2ccccn2c1C(=O)c1ccncc1	-2%	45µM*	5%	-26%	-15%	?
O=C(N/N=C/c1sc(N2CCCCC2)nc1-c1cccs1)C1CC1	20%	25µM*	13%	12%	?	13%
O=C(CC(=O)NCCc1ccccc1)NCCc1ccccc1	13%	11%	1%	·	-12%	-20%
Cc1cc2c(s1)c1cnn(Cc3c(C)cc(F)cc3C)c(=O)c1n2C	·	·	·	·	-16%	·
COc1ccc2cc(C(=O)N(C)CC(=O)Nc3ccccc3Br)ccc2c1	37%	8.9µM*	18%	2%	-11%	3%
CCC(C)NCCOc1ccc(C(C)(C)c2ccccc2)cc1 (stereo unspecified)	?	7.9µM*	-13%	-8%	2.8µM*	?
COc1ccc(/C=C2/CCC(CN3CCOCC3)C2=O)cc1 (stereo unspecified)	?	·	14%	·	79µM*	·
CSCCC(NC(=O)C1CCCC1)c1nnc2ccccn12 (stereo unspecified)	14%[57 µM]	2%	3%	·	7%	-13%
O=C(OCC#CCSc1nnc(-c2cccc3ccccc23)o1)c1ccc(F)cc1F	·	·	·	·	26%	·
O=C1COc2ccc(-c3csc(NCCc4ccccc4)n3)cc2N1	-18%	40µM*	-2%	-15%	?	50µM*
O=C1/C(=C/c2ccc(Cl)cc2)SC(=S)N1CCC(=O)N1CCCCC1CCO (stereo unspecified)	-15%	-26%	-11%	·	?	?
COc1ccc(N=C2C(=Nc3ccc(OC)cc3)N(c3ccc(N(C)C)cc3)C(=S)N2c2ccc(OC)cc2)cc1	?	8.9µM*	4%	·	2.2µM*	1.6µM*
Cn1cnc2c1c(=O)n(Cc1ccc(F)cc1Cl)c(=O)n2C	34%	-4%[59 µM]	8.9µM*	-3%[11.4 µM]	3%	5%
Cc1ccc(-n2c(-c3cc(C)n(C)n3)n[nH]c2=S)cc1	14%	7.9µM*	28%	10%	7.1µM*	-26%
CS(=O)(=O)c1cccc(-c2nnc(NC(=O)c3ccc4ncsc4c3)o2)c1	27%	?	11%	-8%	?	4%
O=C(O)CC1SC(=O)N(Cc2ccccc2)C1=O (stereo unspecified)	30%	?	14%	5%	-12%	-2%
O=C(c1cc2ccccc2o1)N1CCN(S(=O)(=O)c2cccs2)CC1	26%	16µM*	4%	·	0%	13%
CCOc1ccc(N2CC(NC(=O)C(=O)c3c[nH]c4ccccc34)CC2=O)cc1 (stereo unspecified)	15%	-6%[59 µM]	7%	·	-12%	-4%
FC(F)(F)c1ccccc1-n1c(CN2CCCCC2)n[nH]c1=S	21%	20µM*	4%	·	22µM*	-24%
COc1ccccc1/C=C/C(=O)OCC(=O)NCc1ccco1	-11%	4%[59 µM]	-9%	-9%	-31%	?
COc1cccc(-n2c(SCC(=O)N3CCc4ccccc43)nc3c([nH]c4ccccc43)c2=O)c1	24%[57 µM]	4%[59 µM]	0%	·	-15%	3%
CC1(C)Cc2ccccc2C(/C(=N\Nc2cccc(Cl)c2)C(N)=O)=N1	?	?	-15%	?	35µM*	25µM*
CCOc1ccccc1N(C)C(=O)NCc1noc2ccccc12	65%	8%[59 µM]	4%	·	8%	-13%
Cc1ccccc1C(=O)NC(=S)Nc1ccccc1N1CCCC1	?	20µM*	28%	?	25µM*	25µM*
CC(=O)Nc1ccc(N=NN2CCOCC2)cc1	?	8.9µM*	-4%	·	-12%	-20%
SMILES	HP1b binding inh	G9a inh	GLS inhibitor	L3MBTL1 block	JMJD2A Tudor inh	BAZ2B block
CCOc1ccccc1NS(=O)(=O)c1c(C(=O)OC)sc2cccc(F)c12	25%	15%[59 µM]	6%	·	-13%	-16%
N#Cc1nc(-c2cccc3ccccc23)oc1NCC#CCOC(=O)c1cccs1	·	3%[12.7 µM]	·	-6%	·	6%
Cc1cccc(C)c1NC(=O)c1sccc1SCC#N	20%	11µM*	-1%	9%	-13%	-3%
O=C(CN1CCN(CC(=O)c2ccc(F)cc2)CC1)Nc1ccccc1Cl	-2%	7.1µM*	2%	0%	-31%	-5%
N#CC1=C(N)C(C#N)(C#N)C(c2ccncc2)C2CN(C(=O)OCc3ccccc3)CC=C12 (stereo unspecified)	58%	16µM*	-2%	22%[11.4 µM]	-9%	-3%
COc1ccc(C(=O)Oc2ccc(/C=N/Nc3ccc(Cl)c(C(=O)O)c3)cc2OC)cc1	-11%	35µM*	15%	·	?	50µM*
COc1ccc(C(=O)OCC(=O)NC(Cc2ccccc2)C(C)=O)cc1S(=O)(=O)N1CCCC1 (stereo unspecified)	8%	56µM*	7%	2%	-19%	10%
O=S(=O)(Nc1cccc2ccccc12)c1ccccc1	15%	·	-11%	10%	-23%	-1%
CNCCOc1ccccc1-c1ccccc1	-58%	?	13%	·	3.5µM*	?
Cc1cc(C)c2c(-n3cccc3)c(C(=O)NCc3cccc(F)c3)sc2n1	-10%	-13%[59 µM]	1%	·	-24%	-10%
CCOC(=O)c1sc(SCC(=O)Nc2ccc(N(C)C)cc2)nc1N	?	11µM*	87%	-16%	?	45µM*
CCOc1ccc(NC(=S)N(CCc2c(C)[nH]c3ccc(C)cc23)Cc2ccncc2)cc1	-20%	40µM*	11%	-11%	25µM*	35µM*
O=C1CCCC2=C1C(c1ccc(Br)cc1)c1c([nH]c(=S)[nH]c1=O)N2 (stereo unspecified)	-24%	0.79µM*	13µM*	-16%	40µM*	?
Cc1c(NC(=S)NC(=O)c2cccc([N+](=O)[O-])c2)c(=O)n(-c2ccccc2)n1C	7%	45µM*	24%	·	-5%	-27%
O=C1c2ccccc2C(=O)N1c1ccccc1O	·	·	·	·	1%	·
NCCSSCCN	13µM*	22µM*	0%	·	-6%	-12%
CCOc1ccc(OCCC(=O)NNC(=O)c2nn(C)c(=O)c3ccccc23)cc1	4%	?	0%	·	?	71µM*
CCn1c(=O)cc(C(=O)OC)sc1=Nc1ccc(F)c(F)c1	1%	?	-9%	·	?	-37%
